# Activity calls are given as the source filed them.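 How the source made its calls: active means fitted curve rises past 20% activation at a concentration no higher than the top valid tested dose; inactive means activity opposite to the expected signal increase, and the rest.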
# Experiment: Rlm1 cell wall stress reporter activators, dose response, S. cerevisiae reporter strain, C. neoformans project, dry powder (AID 743130)
# Details: S. cerevisiae Rlm1-lacZ reporter, luminescence, 4 h, stronger effect = higher value
smiles,measurement,setting,value
Cc1ccc(OCCn2c(=S)[nH]c3ccccc32)c(C(C)C)c1,maximal activation,at 0.135 µM,2.35% (inactive)
same,maximal activation,at 0.26 µM,3.69% (inactive)
